RXFP1 antag: qHTS Assay for Antagonists of the Relaxin Receptor RXFP1. Relaxin receptor 1 (Homo sapiens), Q9HBX9. HEK293-RXFP1, relaxin-stimulated cAMP HTRF, 30 min; active compounds read low. activity change, negative = inhibition, % at 57.5 µM. 350,000 compounds, 0.59% hits. AID 1259400, 2018;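 active means activity change of -60% or lower, but not beyond a set lower limit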; further: on the % scale 0 is the no-effect control and ±100 the full control effect
Target sequence (Q9HBX9 whole entry, looked up): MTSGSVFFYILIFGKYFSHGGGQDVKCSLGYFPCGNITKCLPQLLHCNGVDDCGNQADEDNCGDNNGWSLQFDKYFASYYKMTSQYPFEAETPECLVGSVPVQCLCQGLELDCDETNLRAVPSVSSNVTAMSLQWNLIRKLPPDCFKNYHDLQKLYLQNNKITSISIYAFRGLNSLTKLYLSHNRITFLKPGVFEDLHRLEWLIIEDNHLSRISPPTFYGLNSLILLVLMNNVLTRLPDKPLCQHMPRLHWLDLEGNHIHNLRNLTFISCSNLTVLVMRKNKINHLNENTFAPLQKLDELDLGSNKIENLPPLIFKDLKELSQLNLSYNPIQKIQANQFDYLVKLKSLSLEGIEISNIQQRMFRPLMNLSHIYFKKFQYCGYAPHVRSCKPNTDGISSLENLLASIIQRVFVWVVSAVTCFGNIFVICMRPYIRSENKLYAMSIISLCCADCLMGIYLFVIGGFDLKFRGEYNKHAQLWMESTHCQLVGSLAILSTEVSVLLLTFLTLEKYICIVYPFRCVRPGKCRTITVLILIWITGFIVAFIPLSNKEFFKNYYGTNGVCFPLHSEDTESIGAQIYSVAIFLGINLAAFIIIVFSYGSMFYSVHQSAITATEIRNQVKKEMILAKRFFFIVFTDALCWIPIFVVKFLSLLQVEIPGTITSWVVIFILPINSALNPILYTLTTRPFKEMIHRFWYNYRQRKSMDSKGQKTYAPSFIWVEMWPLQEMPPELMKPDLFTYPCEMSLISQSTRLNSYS
NPSR antag: qHTS Assay for Antagonists of the Neuropeptide S Receptor: cAMP Signal Transduction. Q6W5P4. CHO-NPSR cells, cAMP TR-FRET, antagonist mode. Potency, µM (series often up to 38.3 µM), for the others: top-dose activity change, negative = inhibition, hits mostly inhibitors. 220,000 compounds, 1% hits. AID 1461, 2008; further: potency means the concentration at half of the fitted maximal effect; on the % scale 0 is the no-effect control and ±100 the full control effect; nearly all actives have a fitted effect of over 50% in size
PTHR1 ag: qHTS for PTHR1 Agonists: Primary Screen. Parathyroid hormone/parathyroid hormone-related peptide receptor (Homo sapiens), Q03431. HEK293 GP2 PTHR1 cells, GloSensor cAMP luminescence, 1 h. Potency, µM (titrated, usually from 115 µM), inactives show at the highest dose activation, actives largely listed as activators. 410,000 compounds, 0.075% hits. AID 743266, 2014; further: potency means the concentration at half of the fitted maximal effect; nearly all actives have a fitted effect of over 55% in size
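HEK-293-derived GP2 cells expressing PTHR1 and a GloSensor cAMP reporter, 3,000/well, plated overnight, given luciferin plus IBMX (each 0.5 mM as added) for 1 h at 37 °C, then compound for 1 h at 37 °C. Luminescence was read after 15 min at room temperature.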
TSHR antag: Antagonists of the Thyroid Stimulating Hormone Receptor: HTS campaign; 330,000 compounds, 0.2% hits; TSHR-expressing cells, TSH-stimulated cAMP HTRF, 2 h; active compounds read low; activity change, negative = inhibition, % at 11.5 µM;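 active means activity change below a set negative limit, meaning inhibition stronger than a set level, cut at about -70% in these data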; further: on the % scale 0 is the no-effect control and ±100 the full control effect
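Competitive HTRF cAMP read-out (cryptate anti-cAMP antibody, cAMP-d2; 30 min, room temperature) in freshly harvested TSHR cells. Compounds added before TSH at EC80 (4nM final), followed by 2 hours' incubation at 37 deg C.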
TCR activator: Activators of T cell receptors: qHTS campaign; primary human leukocytes, anti-CD3, IL-2 HTRF, 48 h; Potency, µM (titrated, usually from 9.22 µM), inactives show at the highest dose activation of IL-2 secretion, actives largely listed as activators; 330,000 tested, under 10 active; further: % of control where 0% means no effect
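Primary human leukocytes incubated 48 hr with anti-CD3 beads plus compound, without co-stimulation. Secreted IL-2 measured by HTRF (europium cryptate/d2 anti-IL-2 pair, 320 nm excitation, 665 nm emission).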
RXFP1 ag: qHTS Assay for Agonists of the Relaxin Receptor RXFP1; Relaxin receptor 1 (Homo sapiens), Q9HBX9; HEK293T-RXFP1 cAMP TR-FRET, 30 min; response scale: percent of porcine relaxin response, buffer zero; AID 2676, 2010; 370,000 compounds, 0.3% hits; Potency, µM (doses to about 57.5 µM), for inactives: at the top dose activation, actives largely listed as activators; further: potency means the concentration at half of the fitted maximal effect; on the % scale 0 is the no-effect control and ±100 the full control effect; nearly all actives have a fitted effect of over 60% in size
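Agonist response is measured as cAMP accumulation in an RXFP1-transfected HEK293T line under PDE4 inhibition. Values are scaled between buffer-only and 29 nM porcine relaxin, and EC50s come from standard Hill equation fits.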
Starred values were filed as active, the others as inactive; [ ] = another dose, or the depositor's remark. Only a selection was taken, and hits are over-represented in it overall. Unless noted, the call rests on the fitted dose curve; in most records, active means well fitted curve in the direction sought with a large enough effect; inconclusive means small, poorly fitted or top-dose-only effect, or another doubt; inactive means no such curve, though single readings can be large; an effect the other way counts as inactive or inconclusive.

For Cn1c(=O)cc(SCC(=O)NCC2CCCO2)c2ccc(Cl)cc21 (centres undefined) the results were RXFP1 antag 16, NPSR antag 10µM*, PTHR1 ag inactive, TSHR antag -8, TCR activator -6%[46.1 µM] and RXFP1 ag 16%.
For Cc1ccc(N(Cc2cccs2)C(=O)COc2cccc(C)c2)cc1 the results were PTHR1 ag -31% and RXFP1 ag 2%.
For O=C(Nc1ccccc1)c1nc[nH]c1C(=O)O the results were RXFP1 antag 9, PTHR1 ag -1% and RXFP1 ag 1%.
Screening Cc1ccccc1OCCCCn1c(CCNC(=O)C(C)(C)C)nc2ccccc21 returned RXFP1 antag -63*, PTHR1 ag -26% and RXFP1 ag -1%.
Cc1cccc(OCCc2c(C)[nH]c(=S)[nH]c2=O)c1 was read as RXFP1 antag -118*, NPSR antag 1%, PTHR1 ag -6%, TSHR antag -3, TCR activator -5% and RXFP1 ag 3%.
For O=C(NC(=S)NNC(=O)c1ccccc1O)c1ccco1 the results were RXFP1 antag -17, NPSR antag 6%, PTHR1 ag -3%, TSHR antag -5, TCR activator -7%[46.1 µM] and RXFP1 ag 2%.
For CC(C)C(C(=O)Nc1ccncc1)c1ccc(Cl)cc1 (centres undefined) the results were RXFP1 antag 0, PTHR1 ag inactive, TSHR antag -4, TCR activator -4% and RXFP1 ag -1%.
`Cc1ccc2sc(N(CCCN(C)C)C(=O)c3ccc(Br)s3)nc2c1C` gave RXFP1 antag -77*, NPSR antag inconclusive, PTHR1 ag -6%, TSHR antag 9, TCR activator 9% and RXFP1 ag 7%.
COc1ccc(N2C(=O)C(Cl)=C(N3CCOCC3)C2=O)cc1 was read as RXFP1 antag -62*, PTHR1 ag inactive, TSHR antag 2, TCR activator -4% and RXFP1 ag 1%.
`COc1ccc(C(C(=O)NC(C)(C)C)N(CCO)C(=O)CCC(=O)Nc2cc(C)on2)cc1` (centres undefined) gave RXFP1 antag 5, PTHR1 ag inactive, TSHR antag 6, TCR activator 4% and RXFP1 ag 0%.
Screening COc1ccccc1CN1COc2ccc3c(oc(=O)c4ccccc43)c2C1 returned RXFP1 antag -2, PTHR1 ag inactive and RXFP1 ag 18µM*.
For COc1ccc(S(=O)(=O)NCCCn2ccnc2)cc1C(C)(C)C the results were RXFP1 antag -29, PTHR1 ag inactive, TSHR antag -4, TCR activator -2% and RXFP1 ag 0%.
O=C1c2ccccc2C(=O)N1CSc1nnnn1-c1ccccc1 was read as RXFP1 antag 23, NPSR antag -5%[46.1 µM], PTHR1 ag -34%, TSHR antag -5, TCR activator -1% and RXFP1 ag 4%.
`COc1ccccc1C1C(C(=O)c2ccco2)=C(O)C(=O)N1c1cc(C)on1` (centres undefined) gave RXFP1 antag -19, PTHR1 ag -7%, TSHR antag -9, TCR activator 8% and RXFP1 ag inconclusive.
`CCOC(=O)c1c(-c2ccc(-c3ccccc3)cc2)csc1NC(=O)CNCCN(C)C` gave RXFP1 antag -103*, PTHR1 ag inactive, TSHR antag 24, TCR activator 1% and RXFP1 ag 0%.
Screening CC1CN(c2ccc([N+](=O)[O-])c(NCCOc3ccccc3)c2)CC(C)N1 (centres undefined) returned RXFP1 antag -2, PTHR1 ag inactive, TSHR antag 21, TCR activator -3% and RXFP1 ag 3%.
For CN(C)[C@@H]1C(=O)C(C(N)=O)=C(O)[C@@]2(O)C(=O)C3=C(O)c4c(O)cccc4C[C@H]3C[C@@H]12 the results were RXFP1 antag -6.
`O=C(NC(NC(=S)Nc1ccccc1)C(Cl)(Cl)Cl)c1cccc(Cl)c1` (centres undefined) gave RXFP1 antag 0, NPSR antag 13µM*, PTHR1 ag -90%, TSHR antag -34, TCR activator -2% and RXFP1 ag -1%.
Screening O=C(Nc1ccc(NC(=O)c2ccco2)cc1)c1ccco1 returned RXFP1 antag 0, PTHR1 ag inactive, TSHR antag -12, TCR activator 1% and RXFP1 ag -3%.
Screening COc1ccccc1NC(=O)Cn1cnc2sc(C(=O)Nc3ccc(OC)c(OC)c3)c(C)c2c1=O returned RXFP1 antag -71*, PTHR1 ag -20%, TSHR antag -11, TCR activator 5% and RXFP1 ag 3%.
Screening COc1ccc(CNC(=O)c2cc(-c3cccc(Cl)c3)on2)cc1 returned RXFP1 antag -5, PTHR1 ag inactive and RXFP1 ag 6%.
`O=C(CCCCN1CCCCC1)c1ccccc1` gave RXFP1 antag 6, PTHR1 ag -15% and TCR activator 2%.
Cc1ccc(CNC(=O)c2cnc(N(C)C)nc2)cc1 was read as RXFP1 antag 2, PTHR1 ag inactive and RXFP1 ag 4%.
`CCCn1c(/C=C/c2cc[n+](C)cc2)nc2ccccc21` gave RXFP1 antag 16, PTHR1 ag inactive, TSHR antag -9, TCR activator -15% and RXFP1 ag 20µM*.
For O=C(O)c1ccc(/C=N/Nc2nc3ccccc3[nH]2)cc1 the results were RXFP1 antag 21, NPSR antag -9%, PTHR1 ag -21%, TSHR antag -7, TCR activator 1% and RXFP1 ag -4%.
Screening N#CC1c2ccccc2C=CN1C(=O)N(c1ccccc1)c1ccccc1 (centres undefined) returned RXFP1 antag -94*, PTHR1 ag -22% and TCR activator 0%.
Screening Cc1cc2c(cc1C)/C(=N/NC(=O)c1ccccn1)CCC2 returned RXFP1 antag -93*, NPSR antag 40%, PTHR1 ag inactive, TSHR antag 6, TCR activator 0% and RXFP1 ag -1%.
For O=C1NCN(c2ccccc2)C12CCN(CCCC(c1ccc(F)cc1)c1ccc(F)cc1)CC2 the results were RXFP1 antag inconclusive, NPSR antag 13µM*, PTHR1 ag 20%, TSHR antag -4, TCR activator -7% and RXFP1 ag 0%.
`O=C1ON=C(c2ccc(Cl)cc2)/C1=C/c1ccc(O)cc1` gave RXFP1 antag -27, NPSR antag 6.3µM*, PTHR1 ag -50%, TSHR antag 11, TCR activator -2% and RXFP1 ag 0%.
`O=[N+]([O-])c1ccc(S(=O)(=O)c2ccccc2)nc1` gave RXFP1 antag -5, PTHR1 ag -59%, TSHR antag -98*, TCR activator -5% and RXFP1 ag -2%.
`Cc1ccc(-c2csc(NC(=O)c3ccc(C)o3)n2)cc1` gave RXFP1 antag -11, NPSR antag -19%, PTHR1 ag inactive, TSHR antag -18, TCR activator 1%[46.1 µM] and RXFP1 ag 1%.
O=C1C=CC(=O)N1c1ccc2c(c1)Cc1cc(F)ccc1-2 was read as RXFP1 antag -20, PTHR1 ag -17% and TCR activator -12%.
